Measurements: PubChem BioAssay (NCI)
The panel holds about 83,000 compounds, 20% with a hit somewhere; the sample as a whole holds those more often.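 Method: cells in 96-well plates; compound added at one concentration; 48 h incubation; percent growth measured; values under 10 scored active.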 Active and inactive are the calls of the source.

Experiments:
Experiment in all cases: NCI-60 one-dose screen, 48 h (100 = growth as untreated, 0 = no growth, -100 = all killed)
Details in all cases: 10 µM unless noted
NCI-H226 lung = test system: NCI-H226 lung
NCI-H322M lung = test system: NCI-H322M lung
HOP-62 NSCLC = test system: HOP-62 NSCLC
NCI-H460 lung = test system: NCI-H460 lung
HOP-92 NSCLC = test system: HOP-92 NSCLC
NCI-H522 lung = test system: NCI-H522 lung
A549/ATCC NSCLC = test system: A549/ATCC NSCLC
786-0 renal = test system: 786-0 renal
COLO 205 colon = test system: COLO 205 colon

Measured: growth

NS(=O)(=O)c1cccc(Nc2nc(SCC(=O)c3ccc(F)cc3)nc3ccccc23)c1
active: HOP-62 NSCLC 5.89% | NCI-H522 lung -0.334%
inactive: NCI-H226 lung 15.3% | NCI-H322M lung 22.9% | NCI-H460 lung 12.5% | HOP-92 NSCLC 29% | A549/ATCC NSCLC 28.1% | 786-0 renal 26.1% | COLO 205 colon 26.4%

O=C(CSc1nc2sc3c(c2c(=O)n1-c1ccc(Cl)cc1)CCCC3)N/N=C/C=C/c1ccccc1
inactive: NCI-H322M lung 34.8%
active: NCI-H226 lung -36.1% | HOP-62 NSCLC -71.3% | NCI-H460 lung -16.9% | HOP-92 NSCLC 9.97% | NCI-H522 lung 2.3% | A549/ATCC NSCLC -18.3% | 786-0 renal -45.2% | COLO 205 colon -45.4%

OCCn1cc(-c2nc3ccc4[nH]ncc4c3c3c2CCCC3)cn1
inactive: NCI-H226 lung 17.9% | NCI-H322M lung 68.5% | HOP-62 NSCLC 57.7% | NCI-H460 lung 20% | HOP-92 NSCLC 51.8% | NCI-H522 lung 38.9% | A549/ATCC NSCLC 26.6% | 786-0 renal 43.1% | COLO 205 colon 32.8%

CNc1nc2ccccc2n2c(-c3ccc(O)c(O)c3)cnc12
active: NCI-H226 lung -14.9% | NCI-H460 lung 3.63% | NCI-H522 lung -39.6%
inactive: NCI-H322M lung 38.8% | HOP-62 NSCLC 26.5% | HOP-92 NSCLC 13.9% | A549/ATCC NSCLC 15.9% | 786-0 renal 24.7%

COc1ccc(-c2cc(-c3ccccc3)c(C#N)c(=O)[nH]2)cc1S(N)(=O)=O
inactive: NCI-H226 lung 103% | NCI-H322M lung 113% | HOP-62 NSCLC 97.6% | NCI-H460 lung 104% | HOP-92 NSCLC 110% | NCI-H522 lung 93.3% | A549/ATCC NSCLC 98.7% | 786-0 renal 94.7% | COLO 205 colon 118%

c1ccc(CSc2nnc(-c3ccc4nc(-c5ccccc5)[nH]c4c3)o2)cc1
inactive: NCI-H322M lung 35.9% | HOP-92 NSCLC 32.2% | NCI-H522 lung 33.7% | COLO 205 colon 78.3%
active: NCI-H226 lung -40.1% | HOP-62 NSCLC -3.53% | NCI-H460 lung -41.3% | A549/ATCC NSCLC -12.4% | 786-0 renal -17.3%

O=C(c1ccc(O)cc1)C1[C@H](c2ccccc2Br)[C@@H](c2ccccc2)NC12C(=O)Nc1ccccc12 (some centres undefined)
inactive: NCI-H226 lung 53.3% | NCI-H322M lung 61.6% | HOP-62 NSCLC 59.8% | NCI-H460 lung 33.1% | HOP-92 NSCLC 38.8% | A549/ATCC NSCLC 22.9% | 786-0 renal 28.8% | COLO 205 colon 28%
active: NCI-H522 lung -21.1%

COc1ccc(-c2nc3ccccc3n2CC(=O)N=Nc2c(O)[nH]c3ccc(Br)cc23)cc1
inactive: NCI-H226 lung 100% | NCI-H322M lung 103% | HOP-62 NSCLC 69.8% | NCI-H460 lung 80.6% | HOP-92 NSCLC 79.8% | NCI-H522 lung 67.4% | A549/ATCC NSCLC 98.2% | 786-0 renal 97.3% | COLO 205 colon 83%

COc1ccc(C(=O)NNC(=O)CSc2nc3sc4c(c3c(=O)n2-c2ccc(Cl)cc2)CCCC4)cc1
inactive: NCI-H226 lung 33.1% | NCI-H322M lung 73.5% | HOP-62 NSCLC 18.7% | NCI-H460 lung 87.2% | HOP-92 NSCLC 60.8% | NCI-H522 lung 59% | A549/ATCC NSCLC 86.7% | 786-0 renal 102% | COLO 205 colon 118%

S=C(Nc1ccc(OCc2nc3ccc(Cl)cc3[nH]2)cc1)NC1CCCCC1
inactive: A549/ATCC NSCLC 15.6%
active: NCI-H226 lung -1.48% | NCI-H322M lung 9.78% | HOP-62 NSCLC -20.7% | NCI-H460 lung -21.5% | HOP-92 NSCLC -4.42% | NCI-H522 lung -21.4% | 786-0 renal -20.6% | COLO 205 colon -68.4%

C[C@H]1[C@@H](CC(=O)N[C@@H](Cc2coc3ccccc23)B(O)O)O[C@@H]2OC3(C)CC[C@H]4[C@H](C)CC[C@@H]1[C@@]24O3
inactive: NCI-H322M lung 74.9% | NCI-H460 lung 17% | HOP-92 NSCLC 23.2% | A549/ATCC NSCLC 31.6% | 786-0 renal 17.1% | COLO 205 colon 23%
active: NCI-H226 lung -15.5% | HOP-62 NSCLC 6.31% | NCI-H522 lung -50%

O=C(N=Nc1c(O)[nH]c2ccc(Br)cc12)c1ccc2nc(-c3ccc(Cl)cc3)[nH]c2c1
active: NCI-H322M lung 6.48% | HOP-62 NSCLC -55.9% | NCI-H460 lung -19.4% | HOP-92 NSCLC -9.49% | NCI-H522 lung -47.2% | 786-0 renal -73.7% | COLO 205 colon -36.1%
inactive: NCI-H226 lung 16.6% | A549/ATCC NSCLC 14.9%

CCOc1ccc2[nH]c(=O)c(C(c3nnnn3CC3CCCO3)N3CCN(Cc4ccccc4)CC3)cc2c1 (centres undefined)
inactive: NCI-H226 lung 73.6% | NCI-H322M lung 101% | HOP-62 NSCLC 102% | NCI-H460 lung 84.7% | HOP-92 NSCLC 54% | NCI-H522 lung 84.7% | A549/ATCC NSCLC 92.7% | 786-0 renal 41.7% | COLO 205 colon 106%

COc1c(F)ccc(C(=O)Nc2ccc3nc(NC(=O)C4CCCN(S(=O)(=O)c5ccc(C(C)(C)C)cc5)C4)sc3c2)c1F (centres undefined)
inactive: NCI-H226 lung 64.1% | NCI-H322M lung 80.3% | HOP-62 NSCLC 88.9% | NCI-H460 lung 57.3% | NCI-H522 lung 66.7% | A549/ATCC NSCLC 64.1% | 786-0 renal 56% | COLO 205 colon 80.9%
active: HOP-92 NSCLC 6.58%

C=CC[n+]1cccc2c3ccccc3ccc21
inactive: NCI-H226 lung 58% | NCI-H322M lung 76.7% | HOP-62 NSCLC 44.9% | NCI-H460 lung 23.2% | HOP-92 NSCLC 52.3% | NCI-H522 lung 27.1% | A549/ATCC NSCLC 28.1% | 786-0 renal 66.2% | COLO 205 colon 28.4%
